Data on eleven compounds can be found in PubChem BioAssay (Tox21).

The target in experiment [1] is Aryl hydrocarbon receptor (Homo sapiens) (UniProt P35869). Kind of experiment: qHTS assay to identify small molecule that activate the aryl hydrocarbon receptor (AhR) signaling pathway (AID 743085).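 Note: HG2L7.5c1 human HepG2 liver cells with stably integrated DRE-driven firefly reporter; series mostly up to about 70 µM; nearly all actives have a fitted effect of over 15% in size.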 In a few lines:
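Luminescence read-out: ONE-Glo reagent, 30 min at room temperature, in HG2L7.5c1 HepG2 reporter cells treated 24 h at 37C. Viability was measured beforehand by CellTiter-Fluor fluorescence after 30 min at 37C.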
(In general: In qHTS, concentration-response curves come from the screen itself.)

Experiment [2] concerns the target Peroxisome proliferator-activated receptor gamma (Homo sapiens) (UniProt P37231). Kind of experiment: qHTS assay to identify small molecule agonists of the peroxisome proliferator-activated receptor gamma (PPARg) signaling pathway (AID 743094; active = well fitted activation curve with a large enough effect in the signal ratio in the repeat runs, not every such curve was filed as active; the % refers to the signal ratio). In a few lines: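 Agonist activity was taken from a beta-lactamase reporter (FRET substrate, 1 h at room temperature) in HEK293H cells carrying a PPARg UAS-bla construct. Compounds in DMSO were incubated 17 h at 37C after a 5 h cell pre-incubation.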

Experiment [3] is described as follows: qHTS assay for small molecule agonists of the antioxidant response element (ARE) signaling pathway - cell viability counter screen (AID 743203; calls by dose curve; note: nearly all actives have a fitted effect of over 55% in size). In a few lines:
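Viability counter screen: CellTiter-Glo luminescence, read after 30 min at room temperature, in ARE-bla HepG2 wells. Compound exposure lasted 16 h at 37C/5% CO2, following a 5 h pre-incubation of the cells after plating.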

A short description of experiment [4]: qHTS assay for small molecule activators of the heat shock response signaling pathway (AID 743210; active = well fitted activation curve with a large enough effect in the signal ratio in the repeat runs, with a control signal flat, not every such curve was filed as active; the % refers to the signal ratio; note: series mostly up to about 63 µM). The essentials: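 Beta-lactamase reporter read-out: FRET substrate fluorescence after 2.5 h at RT, following 5 h compound treatment at 37 C of HeLa cells carrying HSE-driven bla reporter; quantitative HTS format.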
A short description of experiment [5]: qHTS assay to identify small molecule antagonists of the peroxisome proliferator-activated receptor gamma (PPARg) signaling pathway - cell viability counter screen (AID 743194). Note: nearly all actives have a fitted effect of over 55% in size. The following applies: Potency: co-treated with 50 nM rosiglitazone. In a few lines: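 Cytotoxicity counter screen in PPARg-bla HEK293H cells, same wells as reporter assay. Compounds plus 50 nM rosiglitazone (final) for 17 h at 37 C, then viability read by CellTiter-Glo luminescence.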

The nature of experiment [6]: qHTS assay for small molecule agonists of the antioxidant response element (ARE) signaling pathway (AID 743202; active = well fitted activation curve with a large enough effect in the signal ratio in the repeat runs, not every such curve was filed as active; the % refers to the signal ratio; note: potency is the fitted concentration of half-maximal effect). In a few lines: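 HepG2 ARE-bla reporter line, 2,000 cells/well; 5 h preincubation 37 C/5% CO2; compound (DMSO) 16 h 37 C; B/G FRET substrate 2 h RT; fluorescence intensity.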
Experiment [7] is described as follows: qHTS assay for small molecule activators of the heat shock response signaling pathway - cell viability counter screen (AID 743209). Note: nearly all actives have a fitted effect of over 50% in size. The essentials: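 Cytotoxicity counter screen run in the same wells as the heat-shock bla reporter assay: HeLa HSE-bla cells, 5 h compound exposure at 37 C, viability read by CellTiter-Glo luminescence.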
Experiment [8] can be described thus: qHTS assay to identify small molecule agonists of the peroxisome proliferator-activated receptor delta (PPARd) signaling pathway - cell viability counter screen (AID 743211). Note: nearly all actives have a fitted effect of over 55% in size. In a few lines:
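Read-out: CellTiter-Glo luminescence, 30 min RT, measured in the same wells as the beta-lactamase reporter. Cells: GeneBLAzer PPAR delta UAS-bla HEK293H, 3000 cells/well, compound exposure 17 h at 37C.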

Experiment [9] deals with Peroxisome proliferator-activated receptor delta (Homo sapiens) (UniProt Q03181). Kind of experiment: qHTS assay to identify small molecule agonists of the peroxisome proliferator-activated receptor delta (PPARd) signaling pathway (AID 743212; calls by dose curve). The essentials:
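Read-out: beta-lactamase FRET fluorescence after 2 h room-temperature incubation with LiveBLAzer B/G substrate. Cells were HEK293H carrying a UAS-bla reporter for PPARd, treated at 37 C with DMSO-dissolved compounds.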

A short description of experiment [10]: qHTS assay to identify small molecule antagonists of the peroxisome proliferator-activated receptor delta (PPARd) signaling pathway - cell viability counter screen (AID 743213). Note: nearly all actives have a fitted effect of over 50% in size. The essentials: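 PPARd-bla HEK293H cells (3000/well) got compound plus 300 nM L165041 agonist for 17 h at 37 C. Viability in the same wells came from CellTiter-Glo luminescence after 30 min at room temperature.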

Experiment [11] addresses Peroxisome proliferator-activated receptor delta (Homo sapiens) (UniProt Q03181). The experiment in a line: qHTS assay to identify small molecule antagonists of the peroxisome proliferator-activated receptor delta (PPARd) signaling pathway (AID 743215; active = well fitted inhibition curve with a large enough effect in the signal ratio in the repeat runs, not every such curve was filed as active; the % refers to the signal ratio;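 note: cells stimulated with agonist L165041 at 300 nM final during compound exposure; series mostly up to about 62 µM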). The essentials: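 Agonist L165041 (300 nM final) added with compound to PPARd-bla HEK293H UAS-bla reporter cells; 17 h incubation at 37 C. Read-out: LiveBLAzer FRET substrate, 2 h at room temperature, fluorescence intensity.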

Experiment [12] can be described thus: qHTS assay to identify small molecule agonists of the farnesoid-X-receptor (FXR) signaling pathway - cell viability counter screen (AID 743218). Note: nearly all actives have a fitted effect of over 45% in size. In a few lines: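 Viability counter screen in the same wells: CellTiter-Glo luminescence, 30 min room-temperature incubation, measured after the beta-lactamase read. Cells were GeneBLAzer FXR-UAS-bla HEK 293T, compound-treated 16 h at 37C.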

Experiment [13] in a line: qHTS assay to identify small molecule antagonists of the farnesoid-X-receptor (FXR) signaling pathway - cell viability counter screen (AID 743221; active = well fitted cell-killing curve with a large enough effect in the repeat runs, not every such curve was filed as active; note: nearly all actives have a fitted effect of over 50% in size). The essentials:
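HEK 293T FXR-bla cells, 5 h pre-incubation; compound + CDCA 50 uM final, 16 h, 37 C; beta-lactamase FRET read first, then CellTiter-Glo luminescence, 30 min RT.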

Experiment [14] has as its target Vitamin D3 receptor (Homo sapiens) (UniProt P11473). The experiment in a line: qHTS assay to identify small molecule agonists of the vitamin D receptor (VDR) signaling pathway (AID 743222; calls by dose curve). In a few lines: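 Agonist mode, beta-lactamase reporter: fluorescence from LiveBLAzer B/G FRET substrate (2 h, room temperature) read after 16 h compound treatment at 37 C of VDR-bla cells, which were pre-incubated 4 h after seeding.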

Experiment [15] shares this target. The experiment in a line: qHTS assay to identify small molecule antagonists of the vitamin D receptor (VDR) signaling pathway (AID 743223; active = well fitted inhibition curve with a large enough effect in the signal ratio in the repeat runs, not every such curve was filed as active; the % refers to the signal ratio). The essentials:
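Beta-lactamase reporter read-out: FRET substrate fluorescence after 2 h at room temperature, following 16 h exposure of VDR-bla cells to test compound plus 3 nM (final) 1alpha,25-dihydroxyvitamin D3 agonist at 37C.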

Experiment [16] in a line: qHTS assay to identify small molecule that activate the aryl hydrocarbon receptor (AhR) signaling pathway - cell viability counter screen (AID 743086).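 Note: HepG2 liver cells carrying the AhR DRE luciferase reporter; series mostly up to about 70 µM; nearly all actives have a fitted effect of over 45% in size.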 In a few lines: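 HepG2-AhR-luc (HG2L7.5c1) cells, 4000/well, treated 24 h at 37 C with compound; viability measured as CellTiter-Fluor fluorescence after 30 min in the same wells as the luciferase read.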
The target in experiment [17] is Peroxisome proliferator-activated receptor gamma (Homo sapiens) (UniProt P37231). Kind of experiment: qHTS assay to identify small molecule antagonists of the peroxisome proliferator-activated receptor gamma (PPARg) signaling pathway (AID 743191; calls by dose curve; note: series mostly up to about 63 µM; nearly all actives have a fitted effect of over 30% in size). The essentials:
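GeneBLAzer PPARg UAS-bla HEK293H cells, 5 h post-plating, exposed to compounds 17 h at 37C. LiveBLAzer B/G FRET substrate added for 1 h at room temperature; beta-lactamase reporter read by fluorescence intensity.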

Experiment [18] concerns the target Bile acid receptor (Homo sapiens) (UniProt Q96RI1). The experiment in a line: qHTS assay to identify small molecule antagonists of the farnesoid-X-receptor (FXR) signaling pathway (AID 743217; active = well fitted inhibition curve with a large enough effect in the signal ratio in the repeat runs, not every such curve was filed as active; the % refers to the signal ratio). The essentials: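 Antagonist mode: chenodeoxycholic acid at 50 uM final stimulates a UAS-driven beta-lactamase reporter in HEK 293T FXR-bla cells during 16 h, 37C compound exposure. Read-out is FRET substrate fluorescence after 2 h at room temperature.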

For experiment [19] the target is unchanged. The experiment in a line: qHTS assay to identify small molecule agonists of the farnesoid-X-receptor (FXR) signaling pathway (AID 743220; active = well fitted activation curve with a large enough effect in the signal ratio in the repeat runs, not every such curve was filed as active; the % refers to the signal ratio). In a few lines:
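FXR-UAS-bla HEK 293T cells carrying a UAS-driven beta-lactamase reporter were plated for 5 h at 37C/5% CO2, then exposed to DMSO-dissolved Tox21 10K compounds for 16 h at 37C. A LiveBLAzer B/G FRET substrate was loaded for 2 h at room temperature before fluorescence reading.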

Experiment [20] in a line: qHTS assay to identify aromatase inhibitors - cell viability counter screen (AID 743084).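 Note: cells stimulated with testosterone during compound exposure; nearly all actives have a fitted effect of over 55% in size.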

Records with an inconclusive call do not appear. Calls of active or inactive are those of the source. Unless noted, calls come from the whole dose curve; as a rule, active = well fitted curve in the direction sought with a large enough effect in the repeat runs; inconclusive = weak or mixed curves; inactive = no such curve, though single readings can be large; an effect the other way counts as inactive or inconclusive.

Sequence of Peroxisome proliferator-activated receptor gamma (Homo sapiens) (P37231 whole entry, looked up): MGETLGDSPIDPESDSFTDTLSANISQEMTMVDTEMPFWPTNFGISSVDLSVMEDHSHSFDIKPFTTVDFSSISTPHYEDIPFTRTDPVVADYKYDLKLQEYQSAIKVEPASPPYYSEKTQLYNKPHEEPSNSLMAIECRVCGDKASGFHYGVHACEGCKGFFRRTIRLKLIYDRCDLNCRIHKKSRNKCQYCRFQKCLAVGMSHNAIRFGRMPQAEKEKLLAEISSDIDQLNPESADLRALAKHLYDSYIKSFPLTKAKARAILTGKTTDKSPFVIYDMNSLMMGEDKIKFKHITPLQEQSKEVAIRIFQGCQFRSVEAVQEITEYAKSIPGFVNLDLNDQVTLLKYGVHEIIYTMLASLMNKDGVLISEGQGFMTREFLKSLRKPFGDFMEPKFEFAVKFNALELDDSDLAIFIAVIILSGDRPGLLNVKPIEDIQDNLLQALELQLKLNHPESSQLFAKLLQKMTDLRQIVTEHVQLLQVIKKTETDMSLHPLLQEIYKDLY
Sequence of Peroxisome proliferator-activated receptor delta (Homo sapiens) (Q03181 whole entry, looked up): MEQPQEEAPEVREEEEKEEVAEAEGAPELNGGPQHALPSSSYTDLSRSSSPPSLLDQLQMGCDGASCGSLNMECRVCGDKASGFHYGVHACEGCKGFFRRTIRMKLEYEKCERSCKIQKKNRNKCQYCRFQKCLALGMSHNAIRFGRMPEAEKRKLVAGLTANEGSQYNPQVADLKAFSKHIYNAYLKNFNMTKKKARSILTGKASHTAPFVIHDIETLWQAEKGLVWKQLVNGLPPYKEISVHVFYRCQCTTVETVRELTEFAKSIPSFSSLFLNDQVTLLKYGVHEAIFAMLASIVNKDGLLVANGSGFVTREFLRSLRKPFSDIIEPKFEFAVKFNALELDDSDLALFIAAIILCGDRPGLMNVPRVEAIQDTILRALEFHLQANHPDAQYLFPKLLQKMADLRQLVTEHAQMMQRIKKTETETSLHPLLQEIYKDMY
Sequence of Aryl hydrocarbon receptor (Homo sapiens) (P35869 whole entry, looked up): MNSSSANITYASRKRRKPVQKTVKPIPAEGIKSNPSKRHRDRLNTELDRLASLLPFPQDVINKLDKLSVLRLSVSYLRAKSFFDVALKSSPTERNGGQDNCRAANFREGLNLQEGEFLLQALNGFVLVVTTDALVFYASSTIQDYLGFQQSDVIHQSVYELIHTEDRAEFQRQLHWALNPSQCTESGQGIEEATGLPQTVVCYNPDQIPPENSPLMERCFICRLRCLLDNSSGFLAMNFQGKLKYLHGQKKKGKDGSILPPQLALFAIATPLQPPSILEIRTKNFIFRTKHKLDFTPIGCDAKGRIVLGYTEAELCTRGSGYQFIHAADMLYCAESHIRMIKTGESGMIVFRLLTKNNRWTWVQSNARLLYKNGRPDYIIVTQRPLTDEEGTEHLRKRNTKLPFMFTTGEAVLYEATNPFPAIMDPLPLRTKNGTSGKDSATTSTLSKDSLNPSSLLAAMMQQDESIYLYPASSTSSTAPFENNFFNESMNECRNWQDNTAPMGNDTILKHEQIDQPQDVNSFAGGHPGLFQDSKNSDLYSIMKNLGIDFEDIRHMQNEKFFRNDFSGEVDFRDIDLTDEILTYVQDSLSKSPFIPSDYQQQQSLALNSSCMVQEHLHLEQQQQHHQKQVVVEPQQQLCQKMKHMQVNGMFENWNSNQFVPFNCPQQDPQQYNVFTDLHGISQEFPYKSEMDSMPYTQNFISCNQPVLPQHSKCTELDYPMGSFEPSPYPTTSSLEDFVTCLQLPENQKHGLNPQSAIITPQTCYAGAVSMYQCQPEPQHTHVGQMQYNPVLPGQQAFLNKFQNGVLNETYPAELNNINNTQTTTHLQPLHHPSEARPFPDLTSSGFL
Sequence of Bile acid receptor (Homo sapiens) (Q96RI1 whole entry, looked up): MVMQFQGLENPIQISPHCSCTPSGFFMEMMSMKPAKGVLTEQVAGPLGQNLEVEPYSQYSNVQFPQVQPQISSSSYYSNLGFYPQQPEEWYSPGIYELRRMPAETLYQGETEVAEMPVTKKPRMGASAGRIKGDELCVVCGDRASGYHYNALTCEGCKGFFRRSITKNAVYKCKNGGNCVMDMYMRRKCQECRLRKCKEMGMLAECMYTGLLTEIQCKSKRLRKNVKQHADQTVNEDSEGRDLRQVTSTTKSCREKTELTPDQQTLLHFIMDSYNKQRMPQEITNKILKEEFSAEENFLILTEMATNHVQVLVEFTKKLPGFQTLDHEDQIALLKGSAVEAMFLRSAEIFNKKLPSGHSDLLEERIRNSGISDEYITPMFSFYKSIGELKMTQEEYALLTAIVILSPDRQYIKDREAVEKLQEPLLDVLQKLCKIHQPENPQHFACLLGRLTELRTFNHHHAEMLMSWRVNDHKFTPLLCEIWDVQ
Sequence of Vitamin D3 receptor (Homo sapiens) (P11473 whole entry, looked up): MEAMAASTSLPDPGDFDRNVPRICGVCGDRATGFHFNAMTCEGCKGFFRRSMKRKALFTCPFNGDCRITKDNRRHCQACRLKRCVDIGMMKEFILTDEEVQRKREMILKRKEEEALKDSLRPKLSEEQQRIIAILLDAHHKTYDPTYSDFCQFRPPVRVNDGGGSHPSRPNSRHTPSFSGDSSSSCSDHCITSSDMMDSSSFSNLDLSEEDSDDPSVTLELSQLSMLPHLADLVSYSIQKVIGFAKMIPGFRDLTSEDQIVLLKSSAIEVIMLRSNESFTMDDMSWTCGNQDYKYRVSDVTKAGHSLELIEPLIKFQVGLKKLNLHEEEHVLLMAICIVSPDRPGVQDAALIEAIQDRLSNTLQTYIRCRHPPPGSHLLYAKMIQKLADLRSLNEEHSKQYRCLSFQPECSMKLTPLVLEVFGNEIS

Regarding `O=S(=O)(O)C(F)(F)C(F)(F)C(F)(F)C(F)(F)F`, the Potency result in experiment [1], in experiment [2] and in [3] was “inactive” throughout. Further, in experiment [4], the call was inactive.
Regarding `CCCCc1c(C)nc(NCC)nc1OS(=O)(=O)N(C)C`, the Potency entry in experiment [5], in experiment [3], in experiment [7], in experiment [8], in experiment [10] and in experiment [11] was “inactive” each time. For the same compound, the Potency entry in experiment [12] and in [13] was “inactive” throughout. For the same compound, in experiment [6], the Potency is 27.3 µM (active). Also, the compound was classed as inactive in experiment [4], in [9], in [14] and in experiment [15].
Regarding `C=CC(=O)OCCCCO`, the Potency entry in [16], in experiment [2], in experiment [17], in experiment [5], in [3] and in experiment [8] was “inactive” in each case. The Potency entry in experiment [10], in [11], in experiment [18], in experiment [12] and in experiment [13] was “inactive” each time. In experiment [6], the Potency was 3.86 µM (active). The compound was classed as inactive in [19].
Regarding `O=C(O)C(F)(F)C(F)(F)C(F)(F)C(F)(F)C(F)(F)C(F)(F)C(F)(F)C(F)(F)C(F)(F)F`, the Potency entry in [16], in experiment [2], in experiment [5], in experiment [3], in [7] and in experiment [10] was “inactive” each time. The Potency result in experiment [11] was “inactive”. Moreover, the Potency in experiment [6] was 24.3 µM (active). In addition, the outcome in [4] and in [9] was inactive.
Take `Cl/C=C\C[N+]12CN3CN(CN(C3)C1)C2`: the Potency entry in [1], in experiment [16], in experiment [3], in experiment [7], in experiment [8] and in experiment [10] was “inactive” throughout. For the same compound, the Potency result in [18] and in [13] was “inactive” throughout. In addition, the call in experiment [4], in experiment [19], in [14] and in experiment [15] was inactive.
For `CO[C@@H]1[C@H](OC(=O)NC(=O)CCl)CC[C@]2(CO2)[C@H]1[C@@]1(C)O[C@@H]1CC=C(C)C`, the Potency entry in experiment [1], in [16], in experiment [5], in experiment [3], in experiment [8] and in experiment [13] was “inactive” each time.
Turning to `COC1=CC(=O)O[C@@H](CCc2ccccc2)C1`, the Potency result in experiment [1], in experiment [16], in [5], in [3], in experiment [8] and in experiment [10] was “inactive” in each case. Moreover, the call in [4], in [9] and in experiment [14] was inactive.
For `O=C(CBr)Nc1ccc(Cl)cc1C(=O)c1ccccc1F`, the Potency entry in experiment [17], in [5], in [3], in experiment [7], in experiment [10] and in [12] was “inactive” each time. The Potency entry in experiment [13] is “inactive”. In [6], the Potency is 23.7 µM (active). Besides, the outcome in experiment [4], in experiment [9], in [14] and in [15] was inactive.
Consider `CC(=O)c1cc2c(cc1C)C(C)(C)C(C)CC2(C)C` (stereo unspecified), for which the Potency result in [16], in experiment [2], in experiment [5], in [8], in [10] and in experiment [11] was “inactive” in each case. Moreover, the Potency entry in experiment [12] and in experiment [13] was “inactive” each time. Also, the result in experiment [4], in experiment [9], in experiment [19] and in [15] was inactive.
In the case of `CCBr`, the Potency entry in experiment [20], in experiment [16], in experiment [5], in experiment [6], in experiment [3] and in experiment [7] was “inactive” in each case. For the same compound, the Potency entry in experiment [8], in experiment [10], in experiment [11], in [12] and in experiment [13] was “inactive” throughout. Further, the outcome in experiment [9], in experiment [14] and in experiment [15] was inactive.
As to `Cc1ccc(-c2c(Cl)nc(C#N)n2S(=O)(=O)N(C)C)cc1`, the Potency result in experiment [1], in [16], in experiment [2], in experiment [7] and in experiment [13] was “inactive” each time. The result in experiment [14] was inactive.
